{"source": "PubChem BioAssay AID1259421", "about": "(Broad Institute, 2018)", "note": "“And” between values parts separate entries of the source, which are not always exact repeats. Equal entries are not always repeated. Hit rate of the full screen: of about 6,400 compounds, about 610 (9.5%) were called active. The sample holds actives, similar compounds and a random draw of the others, so the mix is not that of the screen. Cut-off read from the data, not from the text of the source: active = activity change below about -70%; inconclusive = no clear call, values can overlap the other calls; inactive = above that. Where a structure was tested more than once in an assay, its records may differ in their call."}
{"experiment": "T. gondii ME49Luc in HeLa cells, luciferase assay, 72 h, no IFN-y (AID 1259421)", "details": "stronger effect = lower value, concentration not given here"}
{"smiles": "C#CC1(OCC(O)CN2CCN(c3cccc(C(F)(F)F)c3)CC2)CCCCC1", "note": "(stereo not given)", "activity change, negative = inhibition": "-34.5% (inactive)"}
{"smiles": "COC(=O)[C@H](Cc1cccc(C(=N)N)c1)[C@@H](C)NC(=O)c1ccc(-c2cc[n+]([O-])cc2)cc1", "activity change, negative = inhibition": "-6.72% (inactive)"}
{"smiles": "C[C@]12CCC3c4ccc(OS(=O)(=O)O)cc4CCC3C1CC[C@H]2O", "note": "(stereo not given in full)", "activity change, negative = inhibition": "-7.66% (inactive)"}
{"smiles": "N#C/C(=C\\c1ccc(O)c(O)c1)C(=O)NC1CCC(CC2CCC(NC(=O)/C(C#N)=C/c3ccc(O)c(O)c3)CC2)CC1", "note": "(stereo not given)", "activity change, negative = inhibition": "-83.2% (active)"}
{"smiles": "CCCCC/C=C\\C[C@@H](O)/C=C/C=C/C=C\\[C@@H](O)CCCC(=O)O", "activity change, negative = inhibition": "7.41% (inactive)"}
{"smiles": "O=C1OC(=O)C2C3CCC(O3)C12", "note": "(stereo not given)", "activity change, negative = inhibition": "-85.1% (active)"}
{"smiles": "O=C(CO)C(O)C(O)C(O)CO", "note": "(stereo not given)", "activity change, negative = inhibition": "2.77% (inactive)"}
{"smiles": "CC(C)C[C@@H](NC(=O)OCC1c2ccccc2-c2ccccc21)C(=O)O", "activity change, negative = inhibition": "145% (inactive) and 359% (inactive)"}
{"smiles": "CC(=O)Oc1ccc2c(c1C(C)C)CCC1C(C)(C)CCC[C@]21C", "note": "(stereo not given in full)", "activity change, negative = inhibition": "-4.41% (inactive)"}
{"smiles": "O=P(O)(O)OC(CO)CO", "activity change, negative = inhibition": "38% (inactive)"}
{"smiles": "Cc1nc(Nc2ncc(C(=O)Nc3c(C)cccc3Cl)s2)cc(N2CCN(CCO)CC2)n1", "activity change, negative = inhibition": "-75.5% (active) and -82.6% (active)"}
{"smiles": "COc1cccc2c1C(=O)c1c(O)c3c(c(O)c1C2=O)C[C@@](O)(C(=O)CO)C[C@@H]3O[C@H]1C[C@H](N)[C@H](O)[C@H](C)O1", "activity change, negative = inhibition": "-78.1% (active) and -79.4% (active)"}
{"smiles": "CCCCC/C=C\\C/C=C\\C/C=C\\CCCCCCC(=O)O", "activity change, negative = inhibition": "4.57% (inactive)"}
{"smiles": "C[N@+]12CCCC[C@@H]1CCC(=C(c1cccs1)c1cccs1)C2", "activity change, negative = inhibition": "13.6% (inactive)"}
{"smiles": "C[C@H](/C=C/[C@H](C)C(C)(C)O)[C@H]1CC[C@H]2/C(=C/C=C3C[C@@H](O)C[C@H](O)C3)CCC[C@]12C", "activity change, negative = inhibition": "20.9% (inactive)"}
{"smiles": "Cn1c2ccccc2c2c3c(c4c5ccccc5n(CCC#N)c4c21)CNC3=O", "activity change, negative = inhibition": "-94.9% (active)"}
{"smiles": "CCC(=O)O[C@@H](OP(=O)(CCCCc1ccccc1)CC(=O)N1C[C@H](C2CCCCC2)C[C@H]1C(=O)O)C(C)C", "note": "(stereo not given in full)", "activity change, negative = inhibition": "11.7% (inactive)"}
{"smiles": "CC(=O)c1c(O)c(C)c(O)c2c1OC1=CC(=O)C(C(C)=O)C(=O)C12C", "note": "(stereo not given)", "activity change, negative = inhibition": "-3.87% (inactive)"}
{"smiles": "NC1(C(=O)N[C@@H](CCO)c2ccc(Cl)cc2)CCN(c2ncnc3[nH]ccc23)CC1", "activity change, negative = inhibition": "9.43% (inactive)"}
{"smiles": "COc1ccc2c(c1OC)C(=O)O[C@@H]2C1c2c(cc3c(c2OC)OCO3)CCN1C", "note": "(stereo not given in full)", "activity change, negative = inhibition": "8.49% (inactive)"}
{"smiles": "Cc1cccc(C2CN(C)CCc3c2cc(O)c(O)c3Cl)c1", "note": "(stereo not given)", "activity change, negative = inhibition": "-3.35% (inactive)"}
{"smiles": "Cc1cc(C(C)Nc2ccccc2)c2nc(N3CCOCC3)cc(=O)n2c1", "note": "(stereo not given)", "activity change, negative = inhibition": "14.5% (inactive)"}
{"smiles": "O=C(N[C@@H](CO)[C@H](O)c1ccc([N+](=O)[O-])cc1)C(Cl)Cl", "activity change, negative = inhibition": "5.04% (inactive)"}
{"smiles": "CS(=O)(=O)Nc1c(O)ccc2c1CCCC2C1=NCCN1", "note": "(stereo not given)", "activity change, negative = inhibition": "15.3% (inactive) and 0.146% (inactive)"}
{"smiles": "Brc1cc2c(cc1[C@H]1Nc3ccccc3[C@H]3C=CC[C@H]31)OCO2", "note": "(racemic)", "activity change, negative = inhibition": "11.8% (inactive)"}
{"smiles": "COc1ccc(Cl)cc1NC(=O)Nc1cc(C)nc2ccccc12", "activity change, negative = inhibition": "-81.5% (active) and -81.1% (active)"}
{"smiles": "O=C(O)c1ccc(-n2nc(-c3ccccc3O)nc2-c2ccccc2O)cc1", "activity change, negative = inhibition": "-30% (inactive)"}
{"smiles": "O=C(/C=C/c1ccc2ccccc2n1)c1ccncc1", "activity change, negative = inhibition": "3.25% (inactive)"}
{"smiles": "Cc1cnc(Nc2ccc(N3CCN(C)CC3)cc2)nc1Nc1cccc(S(=O)(=O)NC(C)(C)C)c1", "activity change, negative = inhibition": "-76.6% (active)"}
{"smiles": "CCc1c2c(nc3ccc(OC(=O)N4CCC(N5CCCCC5)CC4)cc13)-c1cc3c(c(=O)n1C2)COC(=O)[C@]3(O)CC", "activity change, negative = inhibition": "8.52% (inactive)"}
{"smiles": "CN1CCN(CCCN2c3ccccc3Sc3ccc(Cl)cc32)CC1", "activity change, negative = inhibition": "16.2% (inactive) and 18.1% (inactive)"}
{"smiles": "O=C(NC1CCOCC1)c1ccc(-c2cc(-c3cn[nH]c3-c3ccccn3)ccn2)cc1", "activity change, negative = inhibition": "-1.45% (inactive)"}
{"smiles": "CSCC1CN(/N=C/c2ccc([N+](=O)[O-])o2)C(=O)O1", "note": "(stereo not given)", "activity change, negative = inhibition": "3.31% (inactive)"}
{"smiles": "CCCN1CCN(c2ccc(C(=O)NC3(C(=O)NCC#N)CCCCC3)cc2)CC1", "activity change, negative = inhibition": "15.1% (inactive)"}
{"smiles": "C[C@]12CCC3c4ccc(O)cc4CCC3C1CC[C@@H]2OC(=O)CCC1CCCC1", "note": "(stereo not given in full)", "activity change, negative = inhibition": "-65.2% (inactive) and 3.38% (inactive)"}
{"smiles": "CC(=O)[C@]1(O)Cc2c(O)c3c(c(O)c2[C@@H](O[C@H]2C[C@H](N)[C@H](O)[C@H](C)O2)C1)C(=O)c1ccccc1C3=O", "activity change, negative = inhibition": "-72.5% (active) and -66% (inactive) and -71.5% (active)"}
{"smiles": "CC/C=C\\C/C=C\\C/C=C\\C/C=C\\C/C=C\\C/C=C\\CCC(=O)OCC", "activity change, negative = inhibition": "4.98% (inactive)"}
{"smiles": "CC/C=C\\C/C=C\\C/C=C\\C/C=C\\C/C=C\\CCCC(=O)O", "activity change, negative = inhibition": "2.92% (inactive)"}
{"smiles": "COc1cc(OC2CCN(C)CC2)ccc1Nc1ncc2c(n1)n(C1CCCC1)c(=O)n2C", "activity change, negative = inhibition": "-32% (inactive)"}
{"smiles": "Cc1c(I)c(=O)n(-c2ccccc2)n1C", "activity change, negative = inhibition": "9.68% (inactive)"}
{"smiles": "CCCCCCNC(=O)n1cc(F)c(=O)[nH]c1=O", "activity change, negative = inhibition": "-97.3% (active)"}
{"smiles": "CC(=O)C1C(=O)[C@@H]2[C@H]3c4c[nH]c5cccc(c45)C[C@H]3C(C)(C)N2C1=O", "note": "(stereo not given in full)", "activity change, negative = inhibition": "-78.3% (active) and -0.858% (inactive)"}
{"smiles": "COc1ccccc1N1CCN(CCCCN2C(=O)CCC2=O)CC1", "activity change, negative = inhibition": "-10.5% (inactive) and 6.09% (inactive)"}
{"smiles": "COc1cccc2c1C(=O)c1c(O)c3c(c(O)c1C2=O)C[C@@](O)(C(=O)CO)C[C@@H]3O[C@H]1C[C@H](N)[C@@H](O)[C@H](C)O1", "activity change, negative = inhibition": "-80.9% (active)"}
{"smiles": "O=C(O)c1cc(=O)c2c3nc4ccccc4oc-3cc(=O)c2[nH]1", "activity change, negative = inhibition": "1.96% (inactive)"}
{"smiles": "Nc1nc(=O)n([C@H]2C[C@@H](O)[C@@H](CO)O2)cc1Cl", "activity change, negative = inhibition": "7.28% (inactive)"}
{"smiles": "COc1ccc(NS(=O)(=O)c2ccc(N=Nc3ccc(O)c(C(=O)O)c3)cc2)nn1", "activity change, negative = inhibition": "5.08% (inactive)"}
{"smiles": "C/C(=C(/CCOC(=O)C(C)C)SS/C(CCOC(=O)C(C)C)=C(\\C)N(C=O)Cc1cnc(C)nc1N)N(C=O)Cc1cnc(C)nc1N", "activity change, negative = inhibition": "-5.95% (inactive)"}
{"smiles": "N[C@@H](CSCC(=O)O)C(=O)O", "activity change, negative = inhibition": "14.1% (inactive)"}
{"smiles": "C=C[C@@]1(C)CC(=O)[C@]2(O)[C@@]3(C)[C@@H](O)CCC(C)(C)[C@@H]3[C@H](OC(=O)CCN(C)C)[C@H](OC(C)=O)[C@@]2(C)O1", "activity change, negative = inhibition": "0.0952% (inactive)"}
